Laboratory results taken from PubChem BioAssay (NCI).
The panel holds about 79,000 compounds, 15% with a hit somewhere; the sample as a whole holds those more often. The source made the active and inactive calls. Rule as the data show it: active = growth inhibition above about 70%; inactive = the rest.

Assay: NCI Yeast Anticancer Drug Screen. Data for the sgs1 mgt1 strain (AID 161);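 also: 0% = growth of cultures given vehicle only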
Settings: S. cerevisiae sgs1 mgt1 strain, hits give high values; at 50.0 µM unless noted
In short: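 Percent growth inhibition was derived by comparing compound-exposed mutant yeast with vehicle-exposed cultures. The strain carries alterations in DNA damage repair.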

SMILES	growth inhibition
COc1ccc2c(c1)c(COC(C)=O)c(C)c[n+]2[O-]	42.1% (inactive)
C=C(C)C1CCC2(C)CCC(=O)C(C)=C2C1 (stereo not drawn)	-5.75% (inactive)
CCOC(=O)C(CC/C=C\c1ccccc1)N1CCC[C@H]1C(=O)OC (stereo partly drawn)	-11.9% (inactive)
Cc1[nH]c2c(ccc3c2ccc2c(=O)c(C)c(C)[nH]c23)c(=O)c1C	-4.35% (inactive)
O/C(=C/c1ncnc2ccccc12)c1cccc(Cl)c1	22.8% (inactive)
CC(=O)OC1CCC2(C)C(CCC3C2C(=O)C(OC(C)=O)C2(C)C3CC3OC4(CCC(C)CO4)C(C)C32)C1 (stereo not drawn)	-11.2% (inactive)
O=[N+]([O-])c1ccc[nH]1	-4.2% (inactive)
Oc1cc2c(cc1C(Nc1ncccn1)c1ccc3c(c1)OCO3)OCO2 (stereo not drawn)	12.8% (inactive)
CC(=O)OCC(O)CS(=O)c1ccc(C)cc1 (stereo not drawn)	0.4% (inactive)
CCCCCOC(=O)C#CC(=O)OCCCCC	99.7% (active)
CCN(CC)C(=O)Oc1cccc(NC(=O)OC)c1	29.4% (inactive)
Clc1nn2cnnc2c2ncccc12	2.95% (inactive)
CC[N+](CC)(CC)CCOc1nc(OCC[N+](CC)(CC)CC)nc(OCC[N+](CC)(CC)CC)n1	10.3% (inactive)
CCOC(=O)C(=CNc1ccc(OC)cc1[N+](=O)[O-])C(=O)OCC	11.6% (inactive)
CC1Nc2ccccc2C1C (stereo not drawn)	-62.1% (inactive)
CCOc1ccc2c(c1)S(=O)(=O)OC2=O	7% (inactive)
COc1cc2c(cc1OC)C1C(C)c3ccc(OC)c(OC)c3CN1CC2 (stereo not drawn)	-3.25% (inactive)
Cc1ccc(S(=O)(=O)N2CCC(CCl)N(S(=O)(=O)c3ccc(C)cc3)CC2CCl)cc1 (stereo not drawn)	0.95% (inactive)
CCCCCC1CC(C(C)=O)CN1c1ccc(F)cc1 (stereo not drawn)	11.8% (inactive)
O=C1OCc2ccccc21	11.2% (inactive)

SMILES	growth inhibition
O=C(Cc1ccccc1)c1ccccc1C(=O)NCc1ccncc1	2.25% (inactive)
Cc1ccc(N(C)S(=O)(=O)c2ccccc2)cc1	15.4% (inactive)
CN(/N=C/c1cccs1)c1ccc(Cl)cc1[N+](=O)[O-]	-13.8% (inactive)
COCc1ccc2c(c1)C(O)NC(=O)O2 (stereo not drawn)	13.3% (inactive)
Cc1nc(N(C)C)oc(=O)c1CCc1ccccc1	-0.9% (inactive)
CN(C)c1cccc2c(S(=O)(=O)NCCCNCCN)cccc12	-20.9% (inactive)
COc1cc(N=Nc2c(N)nc(N)[nH]c2=O)c(OC)cc1Cl	-8% (inactive)
CC(C)(CO)CNC(=O)C(C)(C)CO	-5% (inactive)
CCOC(=O)c1ccc(O)c(NC(C)=O)c1	0.15% (inactive)
CCCn1c(C)nc2c([N+](=O)[O-])cc(C)cc21	-12.9% (inactive)
CCC(C)(C)NC(N)=O	8.55% (inactive)
COc1cc(C(=O)N(C)C)cc(OC)c1OC	-6.6% (inactive)
C=C(COc1ccc(OC)cc1)C(C)(C)C	-17.4% (inactive)
CCN(CC(COc1ccc2c(c1)[n+]([O-])nc(N)[n+]2[O-])OC(C)=O)C(C)=O (stereo not drawn)	41.5% (inactive)
CC1(C)CC[C@]2(C(=O)O)CC[C@]3(C)C(=CC[C@@H]4[C@@]5(C)CC[C@H](OC6OC(CO)C(O)C(O)C6O)C(C)(C)[C@@H]5CC[C@]43C)[C@@H]2C1 (stereo partly drawn)	47.9% (inactive)
CCc1ccccc1NC(=O)C(=O)CC(=O)c1sc(Nc2ccccc2Cl)nc1C	26% (inactive)
Cn1c(-c2csc(-c3ccc(Cl)cc3)n2)n[nH]c1=S	11.6% (inactive)
O=c1oc2ccccc2c(O)c1Cc1ccccc1Cc1c(O)c2ccccc2oc1=O	-13.2% (inactive)
Cc1ccc(Nc2cc(C(=O)O)c(Nc3ccc(C)cc3)cc2C(=O)O)cc1	12.3% (inactive)

Assay: NCI Yeast Anticancer Drug Screen. Data for the cln2 rad14 strain (AID 165);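 also: 0% = growth equal to vehicle treated cultures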
Settings: S. cerevisiae cln2 rad14 strain, hits give high values; at 50.0 µM unless noted
In short: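 Growth inhibition, relative to vehicle-treated controls, is the read-out. The test organism is a yeast strain with defined genetic alterations, cln2 rad14.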

SMILES	growth inhibition
COc1ccc2c(c1)c(COC(C)=O)c(C)c[n+]2[O-]	16.6% (inactive)
C=C(C)C1CCC2(C)CCC(=O)C(C)=C2C1 (stereo not drawn)	-19.7% (inactive)
CCOC(=O)C(CC/C=C\c1ccccc1)N1CCC[C@H]1C(=O)OC (stereo partly drawn)	9.55% (inactive)
Cc1[nH]c2c(ccc3c2ccc2c(=O)c(C)c(C)[nH]c23)c(=O)c1C	-29% (inactive)
O/C(=C/c1ncnc2ccccc12)c1cccc(Cl)c1	-11.4% (inactive)
CC(=O)OC1CCC2(C)C(CCC3C2C(=O)C(OC(C)=O)C2(C)C3CC3OC4(CCC(C)CO4)C(C)C32)C1 (stereo not drawn)	3.6% (inactive)
O=[N+]([O-])c1ccc[nH]1	15.3% (inactive)
Oc1cc2c(cc1C(Nc1ncccn1)c1ccc3c(c1)OCO3)OCO2 (stereo not drawn)	-16.3% (inactive)
CC(=O)OCC(O)CS(=O)c1ccc(C)cc1 (stereo not drawn)	-30.6% (inactive)
CCCCCOC(=O)C#CC(=O)OCCCCC	99.4% (active)
CCN(CC)C(=O)Oc1cccc(NC(=O)OC)c1	16.1% (inactive)
Clc1nn2cnnc2c2ncccc12	-13.3% (inactive)
CC[N+](CC)(CC)CCOc1nc(OCC[N+](CC)(CC)CC)nc(OCC[N+](CC)(CC)CC)n1	9.1% (inactive)
CCOC(=O)C(=CNc1ccc(OC)cc1[N+](=O)[O-])C(=O)OCC	0.3% (inactive)
CC1Nc2ccccc2C1C (stereo not drawn)	7.05% (inactive)
CCOc1ccc2c(c1)S(=O)(=O)OC2=O	25.6% (inactive)
COc1cc2c(cc1OC)C1C(C)c3ccc(OC)c(OC)c3CN1CC2 (stereo not drawn)	-0.95% (inactive)
Cc1ccc(S(=O)(=O)N2CCC(CCl)N(S(=O)(=O)c3ccc(C)cc3)CC2CCl)cc1 (stereo not drawn)	-9.05% (inactive)
CCCCCC1CC(C(C)=O)CN1c1ccc(F)cc1 (stereo not drawn)	8.7% (inactive)
O=C1OCc2ccccc21	-26.7% (inactive)

SMILES	growth inhibition
O=C(Cc1ccccc1)c1ccccc1C(=O)NCc1ccncc1	-20.5% (inactive)
Cc1ccc(N(C)S(=O)(=O)c2ccccc2)cc1	4.25% (inactive)
CN(/N=C/c1cccs1)c1ccc(Cl)cc1[N+](=O)[O-]	0.95% (inactive)
COCc1ccc2c(c1)C(O)NC(=O)O2 (stereo not drawn)	-28.2% (inactive)
Cc1nc(N(C)C)oc(=O)c1CCc1ccccc1	0.2% (inactive)
CN(C)c1cccc2c(S(=O)(=O)NCCCNCCN)cccc12	24.4% (inactive)
COc1cc(N=Nc2c(N)nc(N)[nH]c2=O)c(OC)cc1Cl	5.05% (inactive)
CC(C)(CO)CNC(=O)C(C)(C)CO	21.1% (inactive)
CCOC(=O)c1ccc(O)c(NC(C)=O)c1	-42.5% (inactive)
CCCn1c(C)nc2c([N+](=O)[O-])cc(C)cc21	-34.2% (inactive)
CCC(C)(C)NC(N)=O	-34.2% (inactive)
COc1cc(C(=O)N(C)C)cc(OC)c1OC	2.25% (inactive)
C=C(COc1ccc(OC)cc1)C(C)(C)C	-14.4% (inactive)
CCN(CC(COc1ccc2c(c1)[n+]([O-])nc(N)[n+]2[O-])OC(C)=O)C(C)=O (stereo not drawn)	40.1% (inactive)
CC1(C)CC[C@]2(C(=O)O)CC[C@]3(C)C(=CC[C@@H]4[C@@]5(C)CC[C@H](OC6OC(CO)C(O)C(O)C6O)C(C)(C)[C@@H]5CC[C@]43C)[C@@H]2C1 (stereo partly drawn)	74.2% (active)
CCc1ccccc1NC(=O)C(=O)CC(=O)c1sc(Nc2ccccc2Cl)nc1C	-16.6% (inactive)
Cn1c(-c2csc(-c3ccc(Cl)cc3)n2)n[nH]c1=S	8.3% (inactive)
O=c1oc2ccccc2c(O)c1Cc1ccccc1Cc1c(O)c2ccccc2oc1=O	10.9% (inactive)
Cc1ccc(Nc2cc(C(=O)O)c(Nc3ccc(C)cc3)cc2C(=O)O)cc1	33.4% (inactive)
